Compound activity deposited in PubChem by several laboratories.
BJeLR lethal = MLPCN primary cell-based screen for lethality selective to Ras in HRASV12 cells. AID 1554, 2009. BJeLR (HRASV12) viability, CellTiter-Glo ATP luminescence, 48 h. inhibition, % (no concentration beside the values). hit rate 0.17% among 300,000; in the data active = inhibition above about 50%; inconclusive = no clear call, values can overlap the other calls
MazEF act = activators of E. coli MazEF toxin-antitoxin RNase, primary screen, biochemical, fluorescence, uHTS | Endoribonuclease toxin MazF (Escherichia coli (strain K12)), P0AE70 | FAM/BHQ RNA-DNA oligo cleavage fluorescence, 5 h | activation, % at 20 µM | hit rate 0.32% among 350,000; in the data active = activation above about 50%
Target sequence (P0AE70 whole entry, looked up): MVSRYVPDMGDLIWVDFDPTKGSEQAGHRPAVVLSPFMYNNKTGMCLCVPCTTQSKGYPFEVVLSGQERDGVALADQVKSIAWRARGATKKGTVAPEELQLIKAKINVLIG
PrPC surface inh = inhibitors of human cell surface prion protein PrPC, primary screen, cell-based, TR-FRET; Major prion protein (Homo sapiens), P04156; TR-FRET read-out; inhibition, % at 13.8 µM; hit rate 0.43% among 370,000; AID 720596, 2013; in the data active = inhibition above about 24%; note: 0% = median of the test wells and 100% = reference compound wells
PrP UTR inh = inhibition of PrP 5' UTR reporter expression | inhibition, % (no concentration beside the values) | AID 488862, 2010 | cell-based PrP 5' UTR mRNA reporter, plate reader | hit rate 0.35% among 340,000; in the data active = inhibition above about 52%; note: 0 = median of the neutral control wells
PrP 5UTR single = prion 5' UTR mRNA inhibition, cherry-pick retest. shares compounds with PrP UTR inh. cell-based prion protein 5' UTR reporter, plate reader. inhibition, % at 2.5 µM. hit rate 48% among 1,100. AID 504592, 2011; in the data active = inhibition above about 54%; inconclusive = no clear call, values can overlap the other calls
* = called active by the depositor; ? = inconclusive; / = not tested or not shown. Only some compounds are listed: those with a hit (about 1.1% of all), similar ones and a draw of the others.

SMILES	BJeLR lethal	MazEF act	PrPC surface inh	PrP UTR inh	PrP 5UTR single
COC(=O)c1c(NC(=O)c2ccc([N+](=O)[O-])o2)sc2c1CCN(C(C)C)C2	20	3	13	66*	97*
COc1ccc(/C=C/C(=O)c2cc(F)ccc2OC(=O)c2ccccc2OC)cc1OC	41	0	2	47	?
CC1OC(OC2C(O)CC(OC3C(O)CC(OC4CCC5(C)C(CCC6C5CCC5(C)C(C7=CC(=O)OC7)C(O)CC65O)C4)OC3C)OC2C)CC(O)C1O (stereo not drawn)	/	7	2	94*	86*
CCNC(=O)N(CC)C[C@H]1N[C@@](C)(C(=O)OC)[C@H]2C(=O)N(C)C(=O)[C@@H]12	/	-7	5	-4	/
CCOC(=O)[C@]12CCCC=C1N(Cc1ccc(OC)cc1)C(=O)[C@@H]2CC(=O)NCCc1ccccc1OC	/	/	2	/	/
C=CCn1c(C)cc(C(=O)CN2C(=O)c3ccccc3S2(=O)=O)c1C	/	-3	/	92*	92*
Cc1c(Cc2ccccc2)sc(/N=C/c2ccc3ccccc3c2)c1C(N)=O	/	-2	/	60*	95*
COC(=O)CNC(=O)C12CC3CC(C1)CC(c1ccc(C)cc1)(C3)C2	-15	13	2	78*	-26
CC1=C(C(=O)Nc2ccc(CC(=O)NCc3ccc(OC(C)C)cc3)cc2)SCCO1	26	-5	17	72*	87*
O=C(CCCc1ccccc1)c1ccc2c(c1)OCCO2	-12	-6	-2	83*	89*
O=C1NC(=O)N(c2ccccc2)C(=O)/C1=C\C=C\c1ccccc1	38	-10	-5	-19	/
CC1OC(OC2C=C3CCC4C(CCC5(C)C(c6ccc(=O)oc6)CCC45O)C3(C)CC2)C(O)C(OC2OC(CO)C(O)C(O)C2O)C1O (stereo not drawn)	/	9	-4	93*	92*
COc1cc(-c2noc(C)c2/C=C/c2cccc([N+](=O)[O-])c2)cc(OC)c1OC	15	-10	9	58*	71*
COc1ccc(N2CCCC2)c(NC(=O)c2ccc(Br)o2)c1	-6	63*	-15	-31	/
COc1ccc(C(Nc2ccccn2)c2oc(CO)cc(=O)c2O)cc1 (stereo not drawn)	-3	-13	-3	62*	-37
CC(=O)N1CCN(c2ccc(N3CCN(Cc4ccccc4)[C@H](C)C3)c(C)c2)[C@@H](C)C1	/	/	12	/	/
COc1cccc2c1C(=O)c1c(O)c3c(c(O)c1C2=O)CC(O)(C(C)=O)CC3OC1CC(N(C)C)C(O)C(C)O1 (stereo not drawn)	/	-776	-20	88*	91*
CC(C)(C)OC(=O)C[C@@H]1C/C=C\C[C@H](CC(=O)N(CCO)Cc2ccccc2)C(=O)N[C@H](C(C)(C)C)COC1=O	/	6	-6	60*	0
Nc1ccn([C@@H]2O[C@H](C(=O)N[C@H](Cc3ccccc3)C(=O)N3CCN(C(=O)N4CCOCC4)CC3)[C@@H](O)[C@H]2O)c(=O)n1	/	/	2	/	/
CCN(CC)C(=O)CSc1nc(COc2ccccc2)nc2ccccc12	-10	-17	-6	-6	/
OCCCNc1cc(-c2ccnc(Nc3cccc(Cl)c3)n2)ccn1	25	6	42*	82*	84*
COC(=O)[C@]12C[C@H](CC(=O)NCc3cccs3)C(=O)N(Cc3ccccc3)C1=C[C@H](COCc1ccccc1)O[C@@H]2C	/	/	-6	/	/
CCOC(=O)CN1CCCc2nc(C)c(C)cc21	/	/	0	/	/
CCCSc1ccc2nc(-c3ccccc3)cn2c1	33	-3	3	60*	75*
O=C(CCCN1C(=O)/C(=C\c2ccccc2)SC1=S)N1CCOCC1	/	6	0	-26	/
SMILES	BJeLR lethal	MazEF act	PrPC surface inh	PrP UTR inh	PrP 5UTR single
COc1cccc(C(=O)N2CCC[C@@H]2C(=O)N2CCC[C@@H]2C(=O)NCc2ccccc2)c1	/	/	12	/	/
Cc1cc2cc(CNC(=O)Cc3ccc([N+](=O)[O-])cc3)ccc2n1C	1	6	15	-15	/
Cc1c(Cc2ccccc2)sc(/N=C/c2c(O)ccc3ccccc23)c1C(N)=O	5	22	/	-20	/
COc1ccc(S(=O)(=O)n2ccc(-c3cnc(-c4ccccc4)s3)n2)cc1	-11	-7	-89	-36	/
C[C@H]1C=CC(=O)O[C@H]1c1ccccc1	5	2	2	-5	/
O=C(Nc1ccccc1N1CCOCC1)c1cc2c(s1)CCCCC2	-7	0	-5	-29	/
CN(NC(=O)C(=O)NCc1ccco1)C(=O)NC1CCCCC1	/	/	4	/	/
Cc1nn(CCCC(=O)Nc2cccnc2Cl)c(C)c1[N+](=O)[O-]	11	3	-5	52*	-10
O=S(=O)(c1ccccc1)N1CCCc2nc(-c3ccccc3)ccc21	/	/	-3	/	/
COc1ccccc1C1CC(=O)Oc2cc(OC)c(OC)c(OC)c21 (stereo not drawn)	/	10	1	92*	-12
CCC1=C2CC[C@H]3C(=O)N(c4ccccc4)C(=O)[C@H]3[C@H]2[C@@]2(C)C(=NCc3ccccc3)OC(=O)N2C1=O	-1	4	8	76*	-25
CC(=O)O[C@@H]1C=C[C@@H](C#Cc2ccc(C(C)(C)C)cc2)O[C@@H]1COC(=O)NCc1ccccc1	/	/	-4	/	/
Cc1ccc2[nH]c(=O)c(CN(C)C(=O)c3cccs3)cc2c1	-3	16	3	-20	/
NC1=C(Cl)C(=O)c2ccccc2C1=O	/	15	-12	-25	/
Cc1ccc(-n2cccn2)c([C@@H]2C[C@H]3CN(C)C(=O)[C@]34CCCN24)c1	3	-25	-3	67*	-14
Cc1ccc(C(=O)O/N=C(\N)c2ccccn2)c(Cl)c1	10	12	-5	81*	94*
COC(=O)c1cc2c(c3c4cc(F)ccc4n(S(=O)(=O)c4ccc(C)cc4)c13)C(=O)N(Cc1ccccc1OC)C2	/	/	0	/	/
Cc1cc(C(=O)OCC(=O)NC2CCS(=O)(=O)C2)c2ccccc2n1 (stereo not drawn)	4	11	4	-40	/
CCNC(=O)N1CCN(c2ccc(N3CCN(C(=O)NCC)[C@@H](C)C3)c(C)c2)[C@@H](C)C1	/	/	1	/	/
CCOc1ccccc1C1CC(=O)Nc2cc3c(cc21)OCCO3 (stereo not drawn)	31	-8	18	56*	84*
Cc1ccc(S(=O)(=O)N(C)c2cccc3c2S(=O)(=O)N([C@H](C)c2ccccc2)C[C@@H](COCc2ccccc2)O3)cc1	/	/	-6	/	/
O=C(NCCc1ccccc1)c1ccc2c(c1)OCCCO2	-7	6	9	92*	91*
CCN1C(=O)[C@H]2[C@H]3CN=C(SCC4CC4)N3[C@@](Cc3ccccc3)(C(=O)OC)[C@H]2C1=O	/	2	-8	64*	-1
COc1ccc(-n2c(SCC(=O)Nc3ccc(OCc4ccccc4)cc3)nnc2-c2ccc(C)cc2)cc1	/	/	4	/	/
CC(=O)OC1CC2(O)C3CCC4CC(O)CCC4(C)C3CCC2(C)C1C1=CC(=O)OC1 (stereo not drawn)	/	9	3	86*	80*
COc1ccc(NC(=O)COC(=O)Cc2c[nH]c3ccccc23)cc1OC	1	-1	7	68*	-24
CC(=O)C[C@H](O)CC(=O)[C@H]1OC(=O)CCCCCc2ccccc21	/	0	0	-26	/
